This note sets out measurements from PubChem BioAssay (Tox21).

“And” between values parts separate entries of the source, which are not always exact repeats. Equal entries are not always repeated. Records with an inconclusive call do not appear. More than one record can exist for a structure, and the calls need not agree. The source made the active and inactive calls. Unless noted, calls come from the whole dose curve; as a rule, active = well fitted curve in the direction sought with a large enough effect in the repeat runs; inconclusive = weak or mixed curves; inactive = no such curve, though single readings can be large; an effect the other way counts as inactive or inconclusive.

Assay [1] in a line: qHTS assay to identify small molecule antagonists of the thyroid receptor (TR) signaling pathway (AID 743065). Note: nearly all actives have a fitted effect of over 55% in size. Note: potency is the fitted concentration of half-maximal effect. An outline of the steps: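 Antagonism measured as loss of luciferase signal in GH3 cells stably carrying a TRE-luciferase reporter, co-treated with compound and T3 (1 nM final) for 23.5 h at 37 C. Viability was read in the same well by CellTiter-Fluor.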
(In general: Quantitative high-throughput screening tests each substance at several concentrations.)

Assay [2] deals with thyroid hormone receptor (rat, GH3 cells). The assay can be described thus: qHTS assay to identify small molecule agonists of the thyroid receptor (TR) signaling pathway (AID 743066; calls by dose curve; note: potency is the fitted concentration of half-maximal effect).
Assay [3] deals with Estrogen receptor (Homo sapiens) (UniProt P03372). The assay can be described thus: qHTS assay to identify small molecule antagonists of the estrogen receptor alpha (ER-alpha) signaling pathway (AID 743069; active = well fitted curve in the direction sought with a large enough effect in the signal ratio in the repeat runs, not every such curve was filed as active; the % refers to the signal ratio). An outline of the steps:
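Antagonist mode: compounds in DMSO were co-added with 17beta-estradiol to ER-alpha-bla HEK293 cells (2% charcoal-stripped serum) and left 18 h at 37C. Reporter inhibition was measured as FRET fluorescence after 2 h LiveBLAzer substrate at room temperature.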

A short description of assay [4]: qHTS assay to identify small molecule antagonists of the estrogen receptor alpha (ER-alpha) signaling pathway - cell viability counter screen (AID 743074; calls by dose curve;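 note: HEK293 cells carrying ER-alpha-UAS-bla reporter stimulated with 17beta-estradiol; nearly all actives have a fitted effect of over 45% in size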; note: potency is the fitted concentration of half-maximal effect).
In assay [5] the target is Estrogen receptor (Homo sapiens) (UniProt P03372). The assay can be described thus: qHTS assay to identify small molecule agonists of the estrogen receptor alpha (ER-alpha) signaling pathway (AID 743075; calls by dose curve;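 note: HEK293 GripTite cells with ER-alpha and UAS-driven beta-lactamase reporter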).
Assay [6] has the same target. The assay can be described thus: qHTS assay to identify small molecule agonists of the estrogen receptor alpha (ER-alpha) signaling pathway using the BG1 cell line (AID 743079). Note: nearly all actives have a fitted effect of over 20% in size. Note: potency is the fitted concentration of half-maximal effect.
The nature of assay [7]: qHTS assay to identify small molecule antagonists of the estrogen receptor alpha (ER-alpha) signaling pathway using the BG1 cell line (AID 743080; calls by dose curve;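 note: BG1 cells stimulated with 17beta-estradiol alongside compound; nearly all actives have a fitted effect of over 25% in size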). The following applies: BG1Luc4E2 ERE-luciferase antagonist mode, luminescence; activity change, negative = inhibition: at 70.3 µM (top of the series). The procedure, abridged:
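Readout is ONE-Glo luminescence, taken 30 min at room temperature after reagent addition, preceded by a CellTiter-Fluor viability read; BG1-Luc-4E2 cells had received compound and 17beta-estradiol for 21.5 h at 37 C.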

The nature of assay [8]: qHTS assay to identify small molecule antagonists of the estrogen receptor alpha (ER-alpha) signaling pathway using the BG1 cell line - cell viability counter screen (AID 743081).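 Note: compound given together with 17beta-estradiol as the ER stimulus; nearly all actives have a fitted effect of over 45% in size.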 Note: potency is the fitted concentration of half-maximal effect.
The target of assay [9] is Aromatase (Homo sapiens) (UniProt P11511). Briefly: qHTS assay to identify aromatase inhibitors (AID 743083). Note: nearly all actives have a fitted effect of over 55% in size. Note: potency is the fitted concentration of half-maximal effect.
A short description of assay [10]: qHTS assay to identify aromatase inhibitors - cell viability counter screen (AID 743084).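 Note: cells stimulated with testosterone during compound exposure; nearly all actives have a fitted effect of over 55% in size.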 Note: potency is the fitted concentration of half-maximal effect.

Chain of Aromatase (Homo sapiens) (P11511 whole entry, looked up): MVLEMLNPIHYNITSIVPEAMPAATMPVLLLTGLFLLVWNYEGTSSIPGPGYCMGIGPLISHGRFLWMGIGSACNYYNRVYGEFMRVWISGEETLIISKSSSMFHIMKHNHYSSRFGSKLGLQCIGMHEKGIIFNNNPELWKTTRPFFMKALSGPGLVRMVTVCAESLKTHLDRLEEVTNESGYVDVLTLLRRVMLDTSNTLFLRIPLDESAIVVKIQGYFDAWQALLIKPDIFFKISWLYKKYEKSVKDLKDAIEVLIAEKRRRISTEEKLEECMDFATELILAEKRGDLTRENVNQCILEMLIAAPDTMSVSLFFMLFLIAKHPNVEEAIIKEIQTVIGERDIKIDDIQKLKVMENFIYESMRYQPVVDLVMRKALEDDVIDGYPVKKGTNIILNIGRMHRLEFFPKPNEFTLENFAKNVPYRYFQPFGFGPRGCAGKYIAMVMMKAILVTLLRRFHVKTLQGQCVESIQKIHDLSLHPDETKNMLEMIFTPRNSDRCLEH
Chain of Estrogen receptor (Homo sapiens) (P03372 whole entry, looked up): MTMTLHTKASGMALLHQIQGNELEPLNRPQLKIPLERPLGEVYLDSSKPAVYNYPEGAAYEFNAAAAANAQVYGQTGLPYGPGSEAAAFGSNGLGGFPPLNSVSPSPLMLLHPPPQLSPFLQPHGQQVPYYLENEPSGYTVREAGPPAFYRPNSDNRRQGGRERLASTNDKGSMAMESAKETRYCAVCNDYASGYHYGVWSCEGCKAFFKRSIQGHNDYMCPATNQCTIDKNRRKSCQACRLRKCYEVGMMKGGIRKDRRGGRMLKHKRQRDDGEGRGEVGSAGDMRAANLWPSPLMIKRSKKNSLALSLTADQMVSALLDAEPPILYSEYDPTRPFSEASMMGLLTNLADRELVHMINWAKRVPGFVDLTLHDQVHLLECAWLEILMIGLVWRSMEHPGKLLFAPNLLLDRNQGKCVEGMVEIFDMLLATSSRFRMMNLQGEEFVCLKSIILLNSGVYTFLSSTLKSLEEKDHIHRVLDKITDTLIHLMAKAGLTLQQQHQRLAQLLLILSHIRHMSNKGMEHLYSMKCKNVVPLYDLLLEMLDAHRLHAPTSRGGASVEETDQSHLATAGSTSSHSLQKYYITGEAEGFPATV

As to `CCCCCCCC(=O)OCC(COC(=O)CCCCCCC)OC(=O)CCCCCCC`, the Potency result in assay [1], in [2], in assay [3], in assay [4], in [5] and in assay [6] was “inactive” in each case. The Potency entry in assay [7], in [8], in assay [9] and in assay [10] was “inactive” each time.
Turning to `CCOC(N)=O`, the Potency result in [1], in assay [2], in assay [3], in [4], in [5] and in assay [6] was “inactive” throughout. Further, the Potency entry in assay [7], in assay [8], in assay [9] and in [10] was “inactive” in each case.
On to `O=c1[nH]cnc2c1ncn2[C@H]1CC[C@@H](CO)O1`, for which the Potency result in assay [1], in assay [3], in [4], in assay [5], in assay [6] and in assay [7] was “inactive” each time. For the same molecule, the Potency entry in assay [8], in [9] and in [10] was “inactive” each time. Also, the Potency entry in [2] was “inactive and 1.31 µM (active)”.
Consider `Nc1ccc([N+](=O)[O-])cc1O`, for which the Potency in assay [1] was 48.6 µM (active); in [10], 24.3 µM (active). The Potency entry in assay [2], in assay [3], in assay [5], in assay [6], in assay [7] and in assay [9] was “inactive” in each case.
In the case of `NC(CO)(CO)CO`, the Potency result in assay [1], in [3], in [4], in [5], in assay [6] and in [7] was “inactive” each time. The Potency entry in [8], in assay [9] and in [10] was “inactive” in each case. In addition, the Potency entry in assay [2] was “inactive and 9.69 µM (active)”.
For the molecule `O=S1(=O)OC(c2ccc(O)cc2)(c2ccc(O)cc2)c2ccccc21`, the Potency entry in assay [1], in assay [2], in [3], in assay [4], in assay [5] and in [7] was “inactive” in each case. Also, the Potency result in assay [9] was “inactive”. The Potency in [6] is 15 µM (active) and inactive; in assay [8] it was 13.3 µM (active) and 27.3 µM (active) and 17.2 µM (active); in assay [10] it was 27.3 µM (active).
With `COc1ccc2c(c1)c(CC(=O)O)c(C)n2C(=O)c1ccc(Cl)cc1`, the Potency entry in assay [1], in assay [2], in assay [3], in assay [4], in assay [5] and in assay [6] was “inactive” throughout. The Potency result in assay [7], in [8], in [9] and in assay [10] was “inactive” throughout.
On to `Cc1ncc([N+](=O)[O-])n1C`, for which the Potency result in assay [1], in assay [2], in [3], in assay [4], in assay [5] and in assay [6] was “inactive” each time. For the same molecule, the Potency result in [7], in assay [8], in [9] and in assay [10] was “inactive” throughout.
As to `CC12CCC(CC1)C(C)(C)O2`, the Potency entry in assay [1], in assay [2], in assay [3], in assay [4], in assay [5] and in assay [6] was “inactive” throughout. For the same molecule, the Potency result in assay [7], in [8], in assay [9] and in assay [10] was “inactive” in each case.
For the molecule `CN(N=O)C(=O)N[C@@H]1[C@@H](O)[C@H](O)[C@@H](CO)O[C@@H]1O`, the Potency entry in assay [1], in assay [2], in [3], in assay [4], in [5] and in [6] was “inactive” throughout. For the same molecule, the Potency entry in assay [7], in assay [8], in [9] and in assay [10] was “inactive” throughout.
Regarding `CN(C)CCOC(c1ccccc1)c1ccccc1`, the Potency was 26.6 µM (active) and 48.6 µM (active) in [1]; “inactive and 9.52 µM (active)” in assay [4]. The Potency entry in [2], in assay [3], in assay [5], in assay [6], in assay [7] and in assay [8] was “inactive” each time. Also, the Potency result in [10] was “inactive”.
`CCOc1ccc(NC(C)=O)cc1`: the Potency entry in assay [1], in [2], in assay [3], in [4], in [5] and in assay [6] was “inactive” throughout. Further, the Potency entry in assay [7], in assay [8], in assay [9] and in assay [10] was “inactive” each time.
With `Nc1ccc(O)c([N+](=O)[O-])c1`, the Potency entry in assay [1], in assay [2], in assay [5], in assay [6], in [7] and in assay [9] was “inactive” throughout. For the same molecule, in assay [8], the Potency is 34 µM (active).
Regarding `CCCCCCc1ccc(O)cc1O`, the Potency is 61.3 µM (active) in assay [1]; “inactive and 61.1 µM (active)” in assay [9]. Also, the Potency result in assay [2], in assay [4] and in assay [8] was “inactive” throughout.
`CCCCOC(=O)c1ccc(O)cc1`: the Potency result in [1], in assay [2], in assay [4], in [8], in assay [9] and in [10] was “inactive” each time.
Consider `Cc1cc(C)nc(NS(=O)(=O)c2ccc(N)cc2)n1`, for which the Potency result in [1], in assay [4], in [8], in [9] and in assay [10] was “inactive” throughout. The Potency entry in assay [2] was “inactive and 69.4 µM (active)”.
Turning to `OC[C@H]1O[C@H](O[C@]2(CCl)O[C@H](CCl)[C@@H](O)[C@@H]2O)[C@H](O)[C@@H](O)[C@H]1Cl`, the Potency result in [1], in [2], in [4], in assay [8], in assay [9] and in [10] was “inactive” throughout.
As to `CC1(C)O[C@@H]2C[C@H]3[C@@H]4CCC5=CC(=O)C=C[C@]5(C)[C@@]4(F)[C@@H](O)C[C@]3(C)[C@]2(C(=O)CO)O1`, the Potency entry in [1], in assay [2], in [4], in assay [8], in [9] and in [10] was “inactive” in each case.
